Nine compounds from PubChem BioAssay can be followed below.

Inconclusive results are not listed. Calls of active or inactive are those of the source. Cut-off read from the data, not from the text of the source, unless noted: active = inhibition above about 80%; inactive = the rest.

A short description of assay [1]: viability loss in pontine glioma line – cell-based, JHH-DIPG-1, MIPE4.0, CellTiter-Glo, qHTS, dose response (AID 1347062; cut-off not given, nearly all actives have AC50 up to about 27 µM). To be noted: JHH-DIPG-1 viability, CellTiter-Glo ATP luminescence. Background: ATP-based viability assays read luminescence as a measure of living cells.
The nature of assay [2]: viability loss in pontine glioma line – cell-based, SU-DIPG-IV, MIPE4.0, CellTiter-Glo, qHTS, dose response (AID 1347063; cut-off not given, nearly all actives have AC50 up to about 30 µM;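 note: compound exposure lasted 48 hours before the viability readout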). To be noted: CellTiter-Glo ATP luminescence.
Assay [3] in a line: growth inhibition of DIPG cells – cell-based, MIPE4.0 library, CellTiter-Glo luminescence, qHTS (AID 1347066; cut-off not given, nearly all actives have AC50 up to about 30 µM;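 note: cells exposed to compound for 48 hours before readout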). The note with it: SU-DIPG-VI viability, CellTiter-Glo ATP luminescence.
The nature of assay [4]: growth inhibition, single agent or in combination, cell-based, chromothripsis tumors, cisplatin or BGB combos (AID 1671449).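 Note: cells exposed for 96 hours; 0% = vehicle DMSO and 100% = killing by high DMSO.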 To be noted: LFS_MB_P medulloblastoma cells.
A short description of assay [5]: growth inhibition, single agent and combos, cell-based, chromothripsis tumors, cisplatin or BGB combos (AID 1671450).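 Note: cells exposed to compound for four days; 0% = vehicle DMSO and 100% = cell killing by high DMSO.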 The note with it: HDN33 neuroblastoma cells, stronger effect = higher value.
A short description of assay [6]: growth inhibition, single agents and combos, LFS_MB_1R, cell-based, cisplatin or BGB combos, synergistic combos for chromothripsis tumors (AID 1671452).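 Note: cells exposed for 96 hours before readout.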 The note with it: LFS_MB_1R medulloblastoma cells, stronger effect = higher value.
Assay [7] in a line: growth inhibition, single agents and combos, HTB85, cell-based, BGB or cisplatin IC20 combos, synergistic combos for chromothripsis tumors (AID 1671453).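 Note: cells exposed for 96 hours before readout; 0% = vehicle DMSO and 100% = high DMSO killing control.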 The note with it: HTB85 osteosarcoma cells, drug combinations, stronger effect = higher value.
Assay [8] in a line: growth inhibition, MDA-MB-436, cell-based, BGB or cisplatin combos, synergistic combos for chromothripsis tumors (AID 1671458; call rule not given here;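 note: cells exposed for 96 hours; 0% = vehicle DMSO and 100% = killing by high DMSO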). To be noted: MDA-MB-436 breast carcinoma growth inhibition, drug combinations, stronger effect = higher value.
Assay [9] can be described thus: BT084 cell growth, single and combined drugs, ICGC_MB145, cisplatin and BGB IC40 combos (AID 1671461).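 Note: cells exposed to drugs for 96 hours; 0% = vehicle DMSO and 100% = high DMSO full killing control.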 The note with it: BT084 medulloblastoma cells, drug combinations, stronger effect = higher value.
A short description of assay [10]: RCMB18 cell growth, single agent and combined, cisplatin and BGB IC40 combos (AID 1671462).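 Note: cells exposed to compound for four days.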 The note with it: RCMB18 medulloblastoma cells, stronger effect = higher value.
Assay [11] in a line: CRL1545 cell growth, single agent and combined, cisplatin and BGB IC20 combos (AID 1671464).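 Note: cells exposed to compound for 96 hours before readout; 0% = vehicle DMSO and 100% = high DMSO killing control.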 To be noted: CRL1545 osteosarcoma cells, stronger effect = higher value.
Assay [12] can be described thus: viability loss in pontine glioma line – cell-based, SU-DIPG-XIII, MIPE4.0, CellTiter-Glo, qHTS, dose response (AID 1347061; cut-off not given, nearly all actives have AC50 up to about 37 µM;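 note: cells exposed to compound for 48 hours before readout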). The note with it: CellTiter-Glo ATP luminescence.
Assay [13] concerns Aerobactin synthetase IucA (Klebsiella pneumoniae). As to the kind of experiment: inhibition of K. pneumoniae IucA enzyme – biochemical, Tocris library, absorbance (AID 1345561; call rule not given here;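 note: 100% = enzyme without compound and 0% = no enzyme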). To be noted: purified IucA enzyme assay, absorbance (OD) read-out; stronger effect = lower value;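 tested at 8 µM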.
Assay [14] can be described thus: GFP-Q80 aggregate reduction, neuronal-like cells, cell-based, NGF-treated PC12, GFPQ80 (AID 1614).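 Note: lower means fewer inclusions and 0 means no inclusions at all.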 To be noted: PC12 NGF-treated GFP-polyQ80 inclusion reduction.
The nature of assay [15]: signal quenchers or enhancers, Cy5 substrate/SSB – biochemical, NIH Clinical Collection, E. coli SSB, artefact control for HCV NS3 helicase inhibitor project (AID 743268; call rule not given here). To be noted: Cy5-oligo bound E. coli SSB, fluorescence interference.
Assay [16] relates to F380Y/beta1. As to the kind of experiment: BK channel mutant inhibitors and activators – cell-based, U2OS BacMam, thallium flux, beta subunits, selectivity assay, profiling panel (AID 1259406;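 active = thallium flux through the channel raised or lowered by more than 3 SD from vehicle-only wells, actives on both sides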;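 note: initial slope of Thallos dye fluorescence rise after thallium is added; log ratio against the mean of 0.3% DMSO vehicle wells on the same plate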). To be noted: U2OS BacMam BK variants, at 30 µM.
In assay [17] the test system is F380Y/beta4. The assay is described as above. The note with it: U2OS BacMam BK variants, at 30 µM.
Assay [18] deals with R275C/beta4. Described as above. The note with it: U2OS BacMam BK variants, at 30 µM.
Assay [19] concerns R275C/Slo1WT/beta2. The assay is described as above. To be noted: U2OS BacMam BK variants, at 30 µM.
The mark [20] stands for this setting: at 0.5 µM, stronger effect = higher value.
Setting [21] is: measured here: combination with BGB IC20, at 0.005 µM.
The mark [22] stands for this setting: measured here: combination with BGB IC40, at 0.005 µM.
Setting [23] is: measured here: combination with BGB IC40, at 0.05 µM.
Setting [24] is: measured here: combination with cisplatin, at 0.5 µM, stronger effect = higher value.
Setting [25] is: measured here: combination with cisplatin, at 5 µM, stronger effect = higher value.
Where [26] appears, read: measured here: with BGB IC20 combination, at 0.5 µM.
The mark [27] stands for this setting: measured here: with cisplatin IC20 combination, at 0.5 µM.
Setting [28] is: measured here: combination with cisplatin, at 0.5 µM.
Setting [29] is: measured here: combination with cisplatin, at 5 µM.
Setting [30] is: measured here: with BGB IC20, at 0.5 µM.
The mark [31] stands for this setting: measured here: with BGB IC20, at 5 µM.
The mark [32] stands for this setting: measured here: with cisplatin IC20, at 0.5 µM.
Where [33] appears, read: measured here: with cisplatin IC20, at 5 µM.
The mark [34] stands for this setting: measured here: BGB combination, at 0.5 µM.
Where [35] appears, read: measured here: BGB combination, at 5 µM.
[36] abbreviates: measured here: cisplatin combination, at 0.5 µM.
Setting [37] is: measured here: cisplatin combination, at 5 µM.
Setting [38] is: cisplatin combination, at 0.5 µM.
The mark [39] stands for this setting: measured here: BGB IC40 combination 0.05 uM, at 0.05 µM.
The mark [40] stands for this setting: measured here: BGB IC40 combination, at 0.05 µM.

For `Cc1c(-c2ccc(O)cc2)n(Cc2ccc(OCCN3CCCCCC3)cc2)c2ccc(O)cc12`, the call in [1], in assay [2] and in assay [3] was inactive.

On to `Cc1ccc2nc(N)[nH]c(=O)c2c1Sc1ccncc1`, for which the inhibition – broadly, the change of the read-out against control, counted positive when it falls – in [4] (setting [20]) is 15.7% (inactive); in [4] (setting [21]), -4.28%; in [4] (setting [22]), -17.9%; in [4] (setting [23]), -6.64%; in [4] (setting [24]) it was 12.2%; in [4] (setting [25]), -5.06%. Further, the inhibition is 21.4% in assay [5] (BGB combo, at 5 µM); -26.6% (inactive) in [5] (at 0.5 µM); 28.1% in assay [5] (cisplatin combo, at 5 µM); -32.4% in [5] (setting [26]); -14.7% in assay [5] (setting [27]); 43.4% in assay [5] (single agent, at 5 µM). Also, the inhibition in assay [6] (at 0.5 µM) is -7.14% (inactive); in [6] (setting [23]), -4.51%; in assay [6] (setting [28]), -35.9%; in [6] (setting [29]) it was 0.93%; in assay [7] (at 0.5 µM), -33.1% (inactive); in assay [7] (setting [30]), -36.1%. In addition, the inhibition in assay [7] (setting [31]) is 7.13%; in assay [7] (setting [32]) it was -25.9%; in [7] (setting [33]) it was 0.276%; in [7] (single agent, at 5 µM), 0.242%; in assay [8] (at 0.5 µM), -7.12% (inactive); in assay [8] (setting [34]), -5.47%. The inhibition in assay [8] (setting [35]) was 11%; in assay [8] (setting [36]), -13.7%; in [8] (setting [37]), 37.3%; in assay [9] (at 0.5 µM) it was 3.52% (inactive); in assay [9] (setting [38]), -1.35%; in assay [9] (cisplatin combination, at 5 µM) it was -137%. Further, the inhibition in assay [9] (setting [39]) is -7.71%; in assay [9] (single agent, at 5 µM), 6.61%; in assay [10] (at 0.5 µM) it was -22.7% (inactive); in assay [10] (cisplatin combo, at 5 µM), -4.62%; in assay [10] (setting [40]), -25.2%; in assay [10] (setting [28]), -45.9%. In addition, the inhibition was 12.6% in assay [10] (single agent, at 5 µM); -26.5% (inactive) in assay [11] (at 0.5 µM); -34.6% in assay [11] (setting [26]); -24.4% in [11] (setting [27]); -59.1% in [11] (single agent, at 0.05 µM); -14.1% in assay [11] (single agent, at 5 µM).

With `CN1C[C@@H]2C[C@H]1CN2c1cc2c(cc1F)c(=O)c(C(=O)O)cn2C1CC1`, the inhibition in [4] (setting [20]) was 0.4% (inactive); in [4] (setting [21]), -2.07%; in assay [4] (setting [22]), -7.14%; in assay [4] (setting [23]), -8.41%; in [4] (setting [24]), -11.6%; in assay [4] (setting [25]), -5.22%. Further, the inhibition in assay [5] (BGB combo, at 5 µM) was -34.1%; in assay [5] (at 0.5 µM), -30.1% (inactive); in assay [5] (cisplatin combo, at 5 µM), -33.7%; in assay [5] (setting [26]), -23.1%; in assay [5] (setting [27]), -48.5%; in assay [5] (single agent, at 5 µM), -33.7%. The inhibition in assay [6] (at 0.5 µM) is -32.5% (inactive); in assay [6] (setting [23]), -27.6%; in assay [6] (setting [28]), -60%; in [6] (setting [29]), -44.9%; in assay [7] (at 0.5 µM) it was -40.1% (inactive); in assay [7] (setting [30]) it was -66.1%. In addition, the inhibition in [7] (setting [31]) is -64.1%; in assay [7] (setting [32]), -24.8%; in assay [7] (setting [33]), -32.6%; in [7] (single agent, at 5 µM), -25%; in assay [8] (at 0.5 µM) it was -9.69% (inactive); in assay [8] (setting [34]), 1.19%. Besides, the inhibition in [8] (setting [35]) was -5.03%; in [8] (setting [36]), -28.1%; in [8] (setting [37]), -7.33%; in assay [9] (at 0.5 µM), -14.9% (inactive); in [9] (setting [38]), -11.4%; in assay [9] (cisplatin combination, at 5 µM), -13.9%. Besides, the inhibition in [9] (setting [39]) is 0.828%; in assay [9] (single agent, at 5 µM), -12.4%; in assay [10] (at 0.5 µM) it was -27.5% (inactive); in assay [10] (cisplatin combo, at 5 µM), -18.3%; in assay [10] (setting [40]), -12.7%; in assay [10] (setting [28]), -81.8%. Also, the inhibition in assay [10] (single agent, at 5 µM) is -17.7%; in assay [11] (at 0.5 µM) it was -62.9% (inactive); in assay [11] (setting [26]), -46.3%; in assay [11] (setting [27]), -75.1%; in assay [11] (single agent, at 0.05 µM) it was -30.1%; in [11] (single agent, at 5 µM), -48.9%.

In the case of `CCCCCCCCCCCCCCCCCCOP(=O)([O-])OC1CC[N+](C)(C)CC1`, the result in [12], in assay [1] and in assay [3] was inactive.

Regarding `Cc1cccc(Nc2cc(Cl)nc(SCC(=O)O)n2)c1C`, the remaining activity – broadly, the signal under treatment as a percentage of the control signal – in [13] is 107% (inactive).

Take `O=C(O)CCC(=O)OC[C@@H](NC(=O)C(Cl)Cl)[C@H](O)c1ccc([N+](=O)[O-])cc1`: the inclusion score in assay [14] came out at 2.

As for `CNS(=O)(=O)CCc1ccc2[nH]cc(C3CCN(C)CC3)c2c1`, the compound was called inactive in assay [2].

In turn, `Cc1ccc(O)cc1` returned an inclusion score in assay [14] of 2.

In assay [14], `CCCC(=O)Nc1ccc(OCC(O)CNC(C)C)c(C(C)=O)c1` (stereo not given) registered an inclusion score of 2. In addition, in assay [15], the fluorescence ratio is 0.9 (inactive). Further, the log fold change Tl+ flux was 0.00237 (inactive) in assay [16], -0.0162 (inactive) in assay [17], 0.0245 (inactive) in assay [18] and -0.0238 (inactive) in assay [19].
